About 14,000 (4.5%) of roughly 310,000 compounds showed an effect of 50% or more. Effects have a minus sign here. Many of the other results were omitted from the sample, so strong results are more common in it than they were.
Biological target: human ether-à-go-go-related gene (hERG) potassium channel (human, UniProt Q12809)
Experiment: primary screen, population patch clamp on CHO cells stably expressing hERG; higher = less effect of the substance
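Also: peak tail current of the secondary pulse compared with the same well before compound.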

Sequence of human ether-à-go-go-related gene (hERG) potassium channel (Q12809 whole entry, looked up): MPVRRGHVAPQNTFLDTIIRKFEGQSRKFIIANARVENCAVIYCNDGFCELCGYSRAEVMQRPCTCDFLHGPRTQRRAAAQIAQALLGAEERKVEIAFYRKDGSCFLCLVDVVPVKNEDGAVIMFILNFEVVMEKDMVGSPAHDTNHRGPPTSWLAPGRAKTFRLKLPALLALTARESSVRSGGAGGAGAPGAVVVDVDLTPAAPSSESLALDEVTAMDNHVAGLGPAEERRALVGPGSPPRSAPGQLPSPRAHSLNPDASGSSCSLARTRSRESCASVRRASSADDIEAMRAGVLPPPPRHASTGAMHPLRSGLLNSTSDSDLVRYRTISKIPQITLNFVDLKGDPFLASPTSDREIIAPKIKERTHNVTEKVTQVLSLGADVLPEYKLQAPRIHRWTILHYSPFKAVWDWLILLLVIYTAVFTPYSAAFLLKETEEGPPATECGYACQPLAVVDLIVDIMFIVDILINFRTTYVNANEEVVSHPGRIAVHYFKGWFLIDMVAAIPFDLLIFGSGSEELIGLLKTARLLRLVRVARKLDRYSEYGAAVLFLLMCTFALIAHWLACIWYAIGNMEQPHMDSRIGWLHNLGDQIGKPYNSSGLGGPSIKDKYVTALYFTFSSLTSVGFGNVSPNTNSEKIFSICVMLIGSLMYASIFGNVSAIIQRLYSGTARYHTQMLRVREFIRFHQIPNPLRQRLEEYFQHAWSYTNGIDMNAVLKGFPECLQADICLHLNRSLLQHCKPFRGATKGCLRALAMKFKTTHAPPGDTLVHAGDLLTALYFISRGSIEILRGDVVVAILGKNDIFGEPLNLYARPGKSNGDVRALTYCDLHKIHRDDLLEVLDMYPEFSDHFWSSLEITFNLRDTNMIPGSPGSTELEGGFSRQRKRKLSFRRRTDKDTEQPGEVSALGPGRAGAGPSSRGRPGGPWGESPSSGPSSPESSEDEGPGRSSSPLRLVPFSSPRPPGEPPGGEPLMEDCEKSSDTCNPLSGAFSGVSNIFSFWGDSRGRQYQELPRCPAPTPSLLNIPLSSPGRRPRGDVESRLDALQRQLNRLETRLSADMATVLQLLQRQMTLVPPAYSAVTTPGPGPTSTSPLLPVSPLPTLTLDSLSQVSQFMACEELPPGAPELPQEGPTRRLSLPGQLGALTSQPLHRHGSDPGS

| Compound | hERG current change (%, negative = inhibition) at 10uM |
| --- | --- |
| O=C(/C=C/c1ccccc1)Nc1ccc(CN2CCOCC2)cc1 | -62.5% |
| Fc1ccc(OCCCCCN2CCCC2)cc1 | 4.62% |
| CNC(=S)NNC(=O)c1c(C)nc2cc(C)ccn12 | 7.15% |
| CC1CCCC(NC(=O)CCNC(=O)c2ccc(Br)cc2)C1C (stereo not shown) | -0.231% |
| CCCCCSc1cc(OC)c(CCN(C)C)cc1OC.O=C(O)/C=C\C(=O)O | -57.9% |
| O=C(COC(=O)CNC(=O)c1cccs1)Nc1ccc(C(F)(F)F)cc1[N+](=O)[O-] | -44% |
| COc1ccc(-c2cn(Cc3ccc(C(N)=O)cc3)c(-c3ccncc3)n2)cc1 | -60.1% |
| O=C(CC1SC(N2CCCCC2)=NC1=O)Nc1ccc(C(=O)O)cc1 (stereo not shown) | 22.1% |
| CCN(Cc1nc(-c2ccc(Cl)cc2)no1)CC1CCCO1 (stereo not shown) | -62.9% |
| Cc1nnsc1C(=O)N1CCCC(N2CCN(c3ccc(F)cc3)CC2)C1 (stereo not shown) | -12.3% |
| CCCCn1c(N)c(N(CC(C)C)C(=O)CN2C(=O)c3ccccc3C2=O)c(=O)[nH]c1=O | -7.79% |
| Cc1nnc(Nc2ccc3c(c2)OCO3)c2ccccc12 | -7.51% |
| Cc1cc(C(=O)CN2C(=O)C(=O)N(C)C2=O)c(C)n1-c1cccc(S(=O)(=O)N2CCOCC2)c1 | -63.4% |
| O=C(NCC1CCCO1)c1cccc(Oc2ccccc2)c1 (stereo not shown) | -37.5% |
| O=C(Nc1ccccc1)OCCOc1cccc(Br)c1 | 1.49% |
| CCOc1ccc(S(=O)(=O)N2CCOCC2)cc1NC(=O)CN1C(=O)NC(CC)(c2ccccc2)C1=O (stereo not shown) | -73.5% |
| CN(C)c1ccc(C2CC(=O)NC3=C2C(=O)CC(C)(C)C3)cc1 (stereo not shown) | 1.9% |
| COc1cccc(CN2CC(C(=O)N3CCN(c4ccc(Cl)cc4)CC3)CCC2=O)c1 (stereo not shown) | -70.9% |
| COc1ccc(O)c(C=Nc2cc(NC(C)=O)c(Cl)cc2Cl)c1 | 2.95% |
| CN(C)CCCN(C(=O)COc1ccccc1)c1nc2c(F)cccc2s1.Cl | -81.2% |
| COCC(C)NCc1cc(Br)ccc1OC.O=C(O)C(=O)O (stereo not shown) | 8.73% |
| FC(F)(F)c1ccc(C2[C@H]3CN(CC4CCCCC4)[C@H](c4ccccc4)C34CC2(c2cccnc2)C4)cc1 (stereo partly shown) | 0.391% |

| Compound | hERG current change (%, negative = inhibition) at 10uM |
| --- | --- |
| CN(C)CCn1c2c(c(SCC(=O)Nc3ccccc3C(F)(F)F)nc1=O)CCCC2 | -18.4% |
| O=C(Nc1nnc(-c2cccs2)o1)c1cccc(F)c1 | 11.8% |
| CCN1C(=O)[C@H]2[C@@H](c3ccc(Cl)cc3)N3C(=O)CN(CCOC)C(=O)[C@@]3(C)[C@H]2C1=O | 3.18% |
| COC(=O)C1=C(C)NC(C)=C(C(=O)OCCN(C)Cc2ccccc2)C1c1cccc([N+](=O)[O-])c1.Cl (stereo not shown) | 0.0465% |
| COC(=O)c1ccc(/C=N/N2CCN(Cc3ccccc3Cl)CC2)cc1 | 5.88% |
| C=CCn1c(N/N=C/c2ccc(O)cc2)nc2ccccc2c1=O | -17.9% |
| CCOc1nc(Nc2ccc(OC)c(Cl)c2)nc(N2CCN(c3ccc(OC)cc3)CC2)n1 | 14.9% |
| Cc1nc2ccc([N+](=O)[O-])cc2c(=O)n1Cc1ccc(Cl)cc1 | -4.6% |
| Cc1ccc(OCc2cc(C(=O)NC(C)Cc3cnccn3)no2)cc1C (stereo not shown) | 0.149% |
| CCOc1nc(Nc2ccc(F)cc2)nc(N2CCN(c3ccc(OC)cc3)CC2)n1 | -14.7% |
| COc1ccc(OC)c2[nH]c(=O)c(CCNC(=O)c3ccc4c(c3)OCO4)cc12 | -10.2% |
| C/C(=N\OC(=O)c1c(-c2ccccc2Cl)noc1C)c1nccs1 | -2.44% |
| CCN1CCN(c2ccc(S(=O)(=O)N3CCCCC3)cc2NC(=O)c2ccc(OC(F)F)cc2)CC1 | -57.2% |
| COC(=O)C1=C2c3[nH]c4ccccc4c3CCN2C(=O)CC1 | -23.1% |
| O=C(COC(=O)c1ccc(NS(=O)(=O)c2cccs2)cc1O)NC1CCCCC1 | 8.92% |
| O=C(Nc1ccc(Br)cc1)Nc1ccccc1Cl | 19.7% |
| COc1ccc(/C=N/N2CCN(c3ccccc3OC)CC2)cc1OC | -19.7% |
| Cc1ccc(OCCCNC2CCCC2)cc1 | -0.454% |
| CCc1cccc(C)c1NC(=O)C1CCCN1C(=O)NCc1ccccc1 (stereo not shown) | 18.4% |
| Cc1c(C(=O)N2CCN(CCc3ccccc3)CC2)oc2ccccc12 | -72.4% |
| CN(C)S(=O)(=O)c1cccc(COC(=O)c2cc([N+](=O)[O-])ccc2N2CCOCC2)c1 | -52.7% |
| Cc1ccc(/C=C(/NC(=O)c2ccccc2)C(=O)NCCc2c[nH]c3ccccc23)o1 | -21.3% |

| Compound | hERG current change (%, negative = inhibition) at 10uM |
| --- | --- |
| O=C(Nc1ccc(N2CCCC2)cc1)c1ccc2ccccc2c1 | 0.743% |
| Cc1cc(Nc2n[nH]c(N)c2C#N)ccc1F | -70.2% |
| COc1cc(CNc2ncc(-c3ccc(Br)cc3)n2C)cc(OC)c1OC.O=C(O)C(=O)O | -49.9% |
| Cn1cc([C@@H]2C[C@H]3CN(C4CCCC4)C(=O)[C@]34CCCN24)c(-c2ccccc2)n1 | -18.5% |
| CC(=O)Cn1c(CN2CCN(C(=O)c3ccco3)CC2)nc2c1c(=O)n(C)c(=O)n2C | 16% |
| COc1ccc(C(=O)N/C(=C\c2ccccc2)C(=O)NCc2cccnc2)cc1 | -70.8% |
| O=C(N/C(=C\c1ccc([N+](=O)[O-])cc1)C(=O)N1CCCCC1)c1ccco1 | -70.3% |
| CNC(=O)c1c(NC(=O)c2ccc(S(=O)(=O)N3CCCCC3C)cc2)sc2c1CCN(C)C2 (stereo not shown) | -3.92% |
| Cc1ccc(Cl)cc1N1CCN(S(C)(=O)=O)CC1 | -5.31% |
| O=C(NCc1ccccn1)c1cc(S(=O)(=O)N2CCCCC2)ccc1Cl | 3.78% |
| CC1CCN(C(=O)CCc2ccc(S(=O)(=O)NC(C)(C)C)cc2)CC1 | -5.31% |
| CSc1nc(Cc2ccccc2)nc2ccccc12 | 22.9% |
| O=C(NC1CCSc2ccccc21)c1ccc([N+](=O)[O-])cc1 (stereo not shown) | -40.3% |
| COC(=O)/C=C1/SC(=NC(=O)c2ccc(Cl)cc2)NC1=O | 26.7% |
| O=c1c2c3nc4ccccc4nc3n(/N=C/c3ccccn3)c2ncn1-c1ccccc1 | 19.8% |
| O=C(/C=C/c1ccc([N+](=O)[O-])s1)N1CCCCC1 | -38.7% |
| CCN(CC)CCCN(Cc1cc2cc(OC)c(OC)cc2[nH]c1=O)C(=O)Nc1ccccc1 | -13.8% |
| COc1ccc(NC(=O)c2cccc3c2C(=O)N(CC2CCCO2)C3)cc1OC (stereo not shown) | -17.9% |
| COc1cc2c(c(OC)c1OC)-c1ccc(O)c(=O)cc1C(NC(C)=O)CC2 (stereo not shown) | 13.7% |
| O=C(NCCc1ccccn1)c1cc(-c2ccccc2Cl)nc2ccccc12 | -2.8% |
| CCN(CC)c1nc(-c2ccccc2)nc2ccccc12.Cl | -32.5% |
| CCO.CCn1c(COc2ccc3c(c2)OCO3)nnc1SCC(=O)O | -0.394% |

| Compound | hERG current change (%, negative = inhibition) at 10uM |
| --- | --- |
| CSc1nnc(NC(=O)c2ccc(C)c(S(=O)(=O)N3CCOCC3)c2)s1 | 0.594% |
| COc1ccc(-c2c[n+]3c(n2-c2ccc(C)cc2)CCCCC3)cc1.[Br-] | -48.2% |
| CCOCCCNC(=O)c1cc(Nc2ccc(OC)cc2OC)nc2ccccc12 | -7.58% |
| Cc1cc(C)n(-c2ccc(C(=O)N3CCN(S(=O)(=O)c4ccc(Cl)cc4)CC3)cc2)n1 | -25.8% |
| COc1ccc(CNC(=O)CN2CCN(c3cccc(C)c3C)CC2)cc1 | -8.46% |
| CCS(=O)(=O)N1CCC(C(=O)c2ccc(Cl)cc2)CC1 | -47.3% |
| O=C(CCNC(=O)C1CCN(S(=O)(=O)c2ccc(F)cc2)CC1)NCc1ccccc1 | 2.4% |
| O=C(O)c1ccc([N+](=O)[O-])c2c1C(=O)c1ccccc1C2=O | 23.5% |
| CCCCCCn1c(CN2CCCC(C)C2)nc2c1c(=O)n(C)c(=O)n2C (stereo not shown) | -58.1% |
| Nc1n[nH]c(-c2ccc([N+](=O)[O-])cc2[N+](=O)[O-])n1 | 15.4% |
| C=CCn1c(CSc2nnc(-c3ccccc3)n2C)n[nH]c1=S | 16.7% |
| Cc1ccc(-n2ncc3c(NCc4ccccn4)ncnc32)c(C)c1 | -7.46% |
| CCOC(=O)c1c(NC(=S)Nc2ccccc2)sc2c1CCN(CC)C2 | -81.5% |
| O=C(c1ccc(Cl)cc1)C1CCCN(Cc2cccc3cnccc23)C1 (stereo not shown) | -44.8% |
| Cc1nc2sc(C(=O)O)c(N)c2c2c1COC(C)(C)C2 | 9.19% |
| COc1ccc(N2CCN(Cc3nc4cc(Cl)ccc4c(=O)[nH]3)CC2)cc1 | 13.4% |
| O=C(NCCN1CCN(c2ccccc2)CC1)c1cccn2c(=O)c3cc(Cl)ccc3nc12 | -45.4% |
| COc1cccc(CNCC(O)(c2ccc(Cl)cc2)c2ccc(Cl)cc2)c1 | -12.2% |
| O=C(CSc1nnc(Cc2cccs2)n1-c1ccccc1)NC1CCCCC1 | -62.5% |
